Measurements published in PubChem BioAssay AID1508600 (Functional Genomics Laboratory (NCATS/FGL), 2020).
Out of some 53,000 sequences screened, about 3,700 (7%) were called active.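 How the source made its calls: active means gene knockdowns whose robust z-score for IL-1 alpha signal is at least 2 or at most -2, so actives lie on both sides; inactive means the rest.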 The full list was thinned out, with actives kept by preference.

Assay: Components of the Cytosolic LPS Sensing Pathway: Gene Identification via Genome-wide siRNA Screen;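 further: robust z of the log signal after scaling to non-targeting control siRNA wells of the plate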
Details: RAW264.7 macrophages, IL-1a HTRF, actives lie on both sides, screened at 100 nM (by protocol), cells primed 5 h with Pam3CSK4 first
How it was run: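 Knockdown: 100 nM siRNA, 48h, RAW264.7. Stimulation: Pam3CSK4 5 h, then LipidA via TransIT-TKO 24 h. Output: supernatant IL-1a HTRF, negative-control-normalized, log robust z-score; viability by CellTiter-Glo.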

| Sequence | z-score |
| --- | --- |
| GGUCCUCUCAGACAUGAAGTT against Pagr1a | -0.237 (inactive) |
| GCCUGUGGUAGGAUACUAUTT against Denr | -0.964 (inactive) |
| GGAAACGAUGACAUUUCAATT against Pnrc2 | 0.0147 (inactive) |
| GGAAUUCAAUGACGUGUACTT against Mapk14 | 0.493 (inactive) |
| CCUUAUAAUUGACACUGAUTT against Toe1 | 0.312 (inactive) |
| GCACUGGAAUGUCAUCUCGTT against Casp3 | 2.9 (active) |
| GGACUUGUCCGCUCAUUGGTT against Usp54 | -1.13 (inactive) |
| GGUAUUUAGUAAACACCCATT against Edar | 0.413 (inactive) |
| GGGAAGUUCAUAUUGAUCCTT against Gsdma | 0.691 (inactive) |
| GGCCGUGUUAAGGAAUCUGTT against Cidea | 0.653 (inactive) |
| GGACAUGACCAAAAGGCUGTT against Zfp706 | 3.84 (active) |
| GGAAAAACUGCUAGAUCUATT against As3mt | 1.49 (inactive) |
| GGCCCAUCUGAGGAAGCUUTT against Magea4 | -1.55 (inactive) |
| GCCGGAACAUCCAGAAUAGTT against Cpeb2 | -0.644 (inactive) |
| GCAGUGAUCCAUGAGCCUATT against Eif5a | 4.64 (active) |
| GGUUAGCCUACUCUCUAAUTT against Tomm22 | 0.501 (inactive) |
| CCUUGGAAUGCAUAGCCAATT against Sdk1 | 0.285 (inactive) |
| GCAGACUCAUGCACUUGAATT against Olfr1165-ps | -0.321 (inactive) |
| GGAAGAUCCUCGAUAGUCATT against Rgs7 | 1.2 (inactive) |
| GGCAAGUGAGGAAAAGAGGTT against Setd1a | -0.741 (inactive) |
| GGCUAAAGUGAGCUCUUCATT against Nob1 | -0.947 (inactive) |
| CCAAGCAUUAUGAGAUGCUTT against Sec23b | 0.749 (inactive) |

| Sequence | z-score |
| --- | --- |
| GAGACUAAUAUAGUGAAUGTT against Foxj1 | -0.314 (inactive) |
| GCCUAUAAGGAAUAACAAGTT against Cerkl | 1.27 (inactive) |
| GCACUUUCCUAAUGGUCCUTT against Ifnab | 0.104 (inactive) |
| GGCUAUGGACCGAAAGAUUTT against Dgcr6 | -1.42 (inactive) |
| GCUGUUCAAUUUGAUUACUTT against Dapp1 | 1.77 (inactive) |
| GGGAUGUUCUUCAAUCCUGTT against Hecw2 | 0.0154 (inactive) |
| CCUAUGUUUGGUGAUUAUGTT against Alg6 | 0.264 (inactive) |
| GCUCAUGGACCAACCUAUGTT against Olfr1180 | 0.501 (inactive) |
| GGUAAGGACUAUUUGAAUUTT against Lpar1 | -0.429 (inactive) |
| GCCGCACGUUUUUGAGUUGTT against Islr2 | -0.554 (inactive) |
| GCUACAGCAGACAUAGAAATT against Sparcl1 | 0.0109 (inactive) |
| GGAGUAGCUGAAUCUGAAGTT against Atp5e | 1.57 (inactive) |
| GGAAAUGAUACCUUACCACTT against Zfp715 | 0.162 (inactive) |
| CCAGGUGUACCUUACGUUGTT against Eif4ebp2 | 1.05 (inactive) |
| CCUGUCCAGGGUUUGACCATT against Man2c1 | -1.12 (inactive) |
| CCUGUAGGGCUUUUUGAAATT against Mex3a | 0.843 (inactive) |
| GCUACUAAAUUCUGUUUUGTT against Nol4l | 0.325 (inactive) |
| CCUAGACGUGACUUAAUAUTT against Rabggtb | 2.09 (active) |
| GCAAAAGUUCCAAAAAUCCTT against Cryba1 | 0.0525 (inactive) |
| GCCAUUUGUCCACAAAAUGTT against Ces2g | -2.06 (active) |
| GGUCAAAACAAAAGGAGGGTT against Ncf4 | 0.498 (inactive) |
| GGCUGCUCAAAAAGAACAUTT against Kif21b | 0.645 (inactive) |

| Sequence | z-score |
| --- | --- |
| CGUGCCAUAAUACACUAUCTT against Gng5 | 2.79 (active) |
| GGCAAAGCACCUUUAUCUGTT against G430095P16Rik | -0.664 (inactive) |
| GGCCAUAAACAACCAUUUATT against Ppp1r1b | 0.747 (inactive) |
| GGUUCUUGGAUAAAUCAAGTT against Mrpl40 | 2.41 (active) |
| CGUAAGUGGACGACGGUUCTT against Kcnd3 | 0.106 (inactive) |
| CCGUGAUAAUGUAACACCUTT against Prtg | 0.0383 (inactive) |
| GGAGGAGUUCCAGAUCCACTT against Pald1 | -0.356 (inactive) |
| GGCUAUUAACAUCUCAGUUTT against Rhbdd1 | 0.0309 (inactive) |
| GCGGUCAACUGGAAACUAATT against Dnaja3 | 0.735 (inactive) |
| GGAUGAUCGCUUUUGCUAUTT against Caly | 2.02 (active) |
| GGUGGUUCUGGUGUACAGUTT against Nxf1 | -1.98 (inactive) |
| GGGCUGACUUCCUAUGACCTT against Adra2c | 2.14 (active) |
| CCGCUCACUUCUUGAAUAUTT against Rnf125 | 0.388 (inactive) |
| GGGAUAAAGAGCAAAGAAUTT against Trdv2-2 | -0.466 (inactive) |
| GCCAAGAUGGUUAAAUACCTT against Ankrd34b | -1.64 (inactive) |
| GCAAUGGUUGAAGAAAUUUTT against Tnip3 | 0.69 (inactive) |
| GGUUAAAAGCCAUGUGUAATT against Pggt1b | -0.151 (inactive) |
| GGGUACAACUCUUUGAAGATT against Mnat1 | 0.535 (inactive) |
| GGCUUAUCAGUCCAUGAAGTT against Dhrs11 | -0.601 (inactive) |
| GGCCUACUUCCUACUCAAATT against Tbx10 | -1.85 (inactive) |
| CCUGUACAGUUGGAAACAUTT against Snrpd1 | -2.02 (active) |
| CCUGUGCCUCGUUUUAUUUTT against Fam161a | 0.807 (inactive) |

| Sequence | z-score |
| --- | --- |
| GGAAGGAUUCUGGAAACAGTT against 2210409E12Rik | -2.1 (active) |
| GGCCUAUGCGAAAAUCUGUTT against Camk2b | -1.14 (inactive) |
| GGUUUAGAAUGCAUAACAGTT against Dzank1 | -0.217 (inactive) |
| GCUCAGGAAUUUGACACCATT against Adgrl3 | -1.33 (inactive) |
| GGAUCUAUUGAUGGUUCAUTT against Tprkb | -1.68 (inactive) |
| GGCUUUCCGCGCUAUUGAUTT against Pcmtd2 | -0.027 (inactive) |
| GCGGAUUAACCUCUGUGGCTT against Igfl3 | 0.244 (inactive) |
| GAAUCAGCUGUUCUCUCACTT against Tm2d3 | 2.25 (active) |
| GGCAGGUUUUUGACAACUUTT against Fxyd4 | 3.2 (active) |
| CCUCGAACCAAGAUGUUCATT against Pdzrn3 | 0.851 (inactive) |
| GGAUGAAACGGGUGCCUAUTT against Kctd5 | 3.33 (active) |
| GGUCUCAUUUCAAAUGGUUTT against Lonrf3 | 0.63 (inactive) |
| GGCAAUUCAAACAAUGCAGTT against Orm1 | -1.41 (inactive) |
| CGGUUGUCUUCCUCUUAGUTT against Fzd5 | -0.52 (inactive) |
| GGUAACAUACUAAAAGAAGTT against Vmn2r10 | -1.21 (inactive) |
| GGAAUUCUUAGCCAAUGCCTT against Gas2l1 | 0.396 (inactive) |
| GGAGCUGUUUCCAGUUCAGTT against Tomm40 | -1.12 (inactive) |
| CGGCUUCUUAGGAAACUCUTT against Olfr358 | -0.369 (inactive) |
| GGCUUGACUGCUAUUUUAGTT against Csn1s1 | 0.711 (inactive) |
| GGACUUGACCUCAAGGGAATT against Sox6 | 2.35 (active) |
| GGUGAAGAGGAAGAUCCUGTT against Ctdnep1 | 0.421 (inactive) |
| GGAACUGAUGAUGGACCAGTT against Slc4a1 | 3.39 (active) |

| Sequence | z-score |
| --- | --- |
| GGCUGACUUUCUGUCACAGTT against Olfr655 | 1.03 (inactive) |
| GCUGUUCCUCUUUCUUUCUTT against Olfr522 | 0.315 (inactive) |
| GGAUCUACAUUGCUAAAGUTT against Dbil5 | 0.0731 (inactive) |
| GGCUCAGUAAGGACUCUGATT against Tac2 | 1.24 (inactive) |
| CCAAAUGACUAGCACCAGUTT against Arl5c | -2.22 (active) |
| GGCUCUAUAUCCAGCAGCATT against Srst | -1.1 (inactive) |
| CCCAACUCGGUUUUUUUCUTT against Olfr1037 | 0.827 (inactive) |
| GGCUGGUGAAAGUCAAGGUTT against Arid4a | 0.503 (inactive) |
| CCAAGGGUUGUUAAGUAUUTT against Cdh26 | 1.08 (inactive) |
| GGACUAUUUCCUUUGUGGGTT against Olfr31 | -1.59 (inactive) |
| CCACCUUUCGUGCAUUAUCTT against Coro6 | 1.32 (inactive) |
| GGACCGUCUGUCCUUUGUCTT against Nectin2 | 0.618 (inactive) |
| CCCAUUCACUCAUCACAUGTT against F630003A18Rik | -1.4 (inactive) |
| CGAUUAUGAGCACUAUAUUTT against Ddx20 | 2.12 (active) |
| GGUCGAAGUAUUGGAAAAUTT against Hesx1 | -1.71 (inactive) |
| GCAAUCAUUGAAUCCACUCTT against Spag9 | 2.16 (active) |
| GCCCUUCGUGAUGAAGAAUTT against B4galt3 | 0.829 (inactive) |
| GGUGCCAGAUGUCAAGAAATT against Rpn2 | -0.685 (inactive) |
| GGAGCUGGACAAGUUCAUGTT against Clrn1 | -0.994 (inactive) |
| GCGAGACUAUCAAAUCUAUTT against Gabra4 | 0.948 (inactive) |
